Bioassay records deposited in PubChem BioAssay by several laboratories.
SKKanGAS inh: blocks kanamycin growth of S. pyogenes SKKanGAS strain. BacTiter-Glo, 6 h. inhibition, % at 7.5 µM. 300,000 compounds, 1.3% hits. AID 1662;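 active = mean replicate score, as percent of positive control median, at least 50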;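 also: strain carries kanamycin resistance gene driven by streptokinase promoter and grows in 40 µg/ml kanamycin; loss of luminescence reflects streptokinase promoter inhibition or plain growth inhibition; 0% = median of DMSO wells and 100% = positive control at its reference dose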
PfHsp90 yeast 2: inhibits growth of yeast expressing Plasmodium falciparum Hsp90 | 310,000 compounds, 0.32% hits | S. cerevisiae expressing PfHsp90, BacTiter-Glo ATP, 48 h; yeast lacking PDR1 and PDR3 efflux regulators | AID 504621 | inhibition, % at 9.4 µM;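 active = every replicate shows inhibition above about 80%, whatever the replicate mean, limit read from the data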;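 also: 0% = DMSO neutral controls and 100% = 20 µM radicicol positive controls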
tim23-1 inh: inhibits growth of tim23-1 mutant yeast; S. cerevisiae tim23-1 growth, BacTiter-Glo luminescence, 24 h; 330,000 compounds, 1.3% hits; inhibition, % at 20 µM; AID 463212;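 active = growth inhibition of the mutant yeast at or above 50%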;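 also: temperature-sensitive mutant grown at 25 °C; plate controls were DMSO-treated mutant yeast for no effect and medium wells lacking yeast for full effect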
tim10-1 inh: tim10-1 yeast growth inhibition | S. cerevisiae tim10-1 ts strain growth, BacTiter-Glo, 24 h | inhibition, % at 20 µM | 330,000 compounds, 2.2% hits | AID 463190;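 active = inhibition of at least 40%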;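 also: mutant grown at 25 °C; 0% = DMSO wells with yeast and 100% = wells holding no yeast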
TIM10 inh: growth inhibitors of TIM10 yeast strain | AID 463195 | inhibition, % at 10 µM | 330,000 compounds, 1.4% hits | S. cerevisiae TIM10 strain growth, BacTiter-Glo luminescence, 24 h;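 active = inhibition of 40% or more at the single tested concentration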;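 also: wild-type TIM10 isogenic control strain grown at permissive 25 °C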
tim10-1 conf: confirmation of tim10-1 mutant yeast growth inhibitors. shares compounds with tim10-1 inh. S. cerevisiae tim10-1 ts strain growth, BacTiter-Glo, 24 h. inhibition, % at 20 µM. 7,400 compounds, 56% hits;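 active = inhibition of yeast growth at or above a set limit in either of two repeat tests at 20 µM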;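 also: tim10-1 mutant grown at permissive 25 °C to find synthetic lethal compounds; 0% = DMSO yeast wells and 100% = medium wells without yeast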
Active calls of the source: *; / = not tested or not shown. This is a sample that favours compounds with a hit; in the whole collection about 4.4% have one here.

SMILES | SKKanGAS inh | PfHsp90 yeast 2 | tim23-1 inh | tim10-1 inh | TIM10 inh | tim10-1 conf
Cc1nc(-c2cccc(NC(=O)c3ccco3)c2)cs1 | -2.6 | 1.0 | 0.6 | 8.0 | 14.7 | /
COc1ccc(C(NC(C)=O)c2ccc3cccnc3c2O)c(OC)c1 (stereo not drawn) | 11.7 | / | -11.1 | 14.1 | 0.9 | /
CCCCOc1ccc(C(=O)N2CCNC(=O)C2)cc1 | 4.3 | -29.8 | -4.4 | -18.7 | 11.0 | /
COC(=O)[C@]1(C)N[C@H](CN(C)S(=O)(=O)c2ccc(C(F)(F)F)cc2)[C@@H]2C(=O)N(C)C(=O)[C@@H]21 | / | -10.1 | -6.9 | -9.8 | -1.6 | /
CCCCOC(=O)Nc1cccc(C(=O)OCC)c1 | 0.7 | 11.4 | 25.1 | 46.0* | 6.6 | 25.9
CCN1CCN(Cc2ccc(NC(=O)c3ccc(C)c(NC(=O)c4ccc5n[nH]nc5c4)c3)cc2C(F)(F)F)CC1 | 1.8 | -12.8 | -2.2 | -3.9 | -2.4 | /
CN(C)CCC(=O)C(Cc1ccccc1)c1ccccc1 (stereo not drawn) | -5.9 | -23.1 | 31.2 | 45.1* | 22.7 | 45.0*
O=c1oc2ccccc2c(O)c1C=Nc1cccnc1 | 3.9 | 9.3 | -3.4 | 3.0 | 11.4 | /
N/C(=N\OC(=O)c1ccc(Cl)cc1)c1cccnc1 | -3.9 | 16.6 | 49.7 | 65.1* | 32.8 | 61.8*
CNC(C)C#Cc1ccc2oc3cc(C)c(C)cc3c(=O)c2c1 (stereo not drawn) | 5.4 | 11.7 | 21.2 | 11.1 | 8.5 | /
COc1ccc(OCCC(=O)OCC(=O)NC2CCCCCCC2)cc1 | -15.0 | -11.0 | 38.2 | 42.8* | 24.5 | 39.7*
c1ccc(-c2nc3nc4ccccc4nc3n2Cc2ccco2)cc1 | 9.6 | 4.5 | 41.7 | 40.9* | 20.3 | 25.4
CC(C)(C)S(=O)N1Cc2cn(Cc3ccccc3)c(=O)cc2[C@H]1CCO (stereo partly drawn) | / | -3.2 | / | / | / | /
O=C(Nc1cc(S(=O)(=O)N2CCCC2)ccc1Cl)c1cc(F)c(F)c(F)c1F | / | / | 13.9 | -0.5 | -1.9 | /
O=C(Cc1ncc(C(F)(F)F)cc1Cl)N1CCN(c2cccc(Cl)c2)CC1 | -2.0 | -2.7 | 7.2 | 42.8* | 0.1 | 9.2
Cc1cccc(-n2ncc3c2CCCC3NC(=O)CCCN2CCCCC2=O)c1C (stereo not drawn) | 1.2 | 3.4 | -9.6 | 0.7 | -5.7 | /
CCn1c(SCc2c(F)cccc2Cl)nnc1-c1ccco1 | 6.2 | 2.2 | 43.2 | 49.0* | 13.1 | 41.1*
CC1CCC(NC(=O)c2cc3c(=O)n(C)c4ccccc4c3n2C)CC1 (stereo not drawn) | -5.8 | / | 26.7 | 40.1* | 20.9 | 28.6
CC1CCCC(NC(=O)C2COc3ccccc3O2)C1C (stereo not drawn) | / | 26.6 | 36.3 | 18.6 | 18.7 | /
N/C(=N\OC(=O)c1cccc2ccccc12)c1cccnc1 | -5.6 | 4.6 | 25.6 | 61.7* | 34.0 | 65.3*
Oc1ccc(CN2CCN(c3ccccc3)CC2)c2cccnc12 | 54.6* | 12.1 | 17.8 | 66.3* | -34.1 | -37.3
CCCCOC(=O)c1ccc(NC(=O)COC(=O)CSc2nc(C)cc(C)n2)cc1 | -3.7 | -13.0 | 31.9 | 45.7* | 0.4 | 29.9
COc1ccc(C)cc1NC(=O)c1cc(S(=O)(=O)N2CCC3(CC2)OCCO3)ccc1F | -2.0 | -15.4 | 44.6 | 45.9* | 20.0 | 19.1
CCOC(=O)/C=C/C(=O)Nc1ccccc1C(=O)NC1CCCCC1 | -6.9 | -7.8 | 32.9 | 46.3* | 38.3 | 22.2
COc1ccc(CC(=O)Nc2ccc(S(=O)(=O)N3CCN(C)CC3)cc2)cc1 | / | 2.1 | -8.5 | -15.3 | -1.0 | /
SMILES | SKKanGAS inh | PfHsp90 yeast 2 | tim23-1 inh | tim10-1 inh | TIM10 inh | tim10-1 conf
Cc1ccc(N=c2c([N+](=O)[O-])nn(-c3ccccc3)n2O)c(C)c1 | 6.9 | -3.6 | 45.4 | 46.8* | 37.3 | 41.5*
O=C(CCn1cnc(-c2ccccc2)c1-c1ccccc1)N/N=C/c1ccc(O)cc1 | 12.6 | 5.2 | 12.6 | 9.6 | 10.8 | /
CCCC(C)NC(=O)COC(=O)c1cccc(NS(C)(=O)=O)c1 (stereo not drawn) | -7.4 | 10.7 | -0.2 | 6.1 | -18.0 | /
O=C(CNC(=O)c1ccncc1)N/N=C/c1ccccc1[N+](=O)[O-] | -9.6 | -15.7 | 3.6 | 7.7 | -6.8 | /
Cc1cc(C)n(-c2ccc(C(=O)OCn3nnc4ccccc4c3=O)cc2)n1 | 3.8 | -5.0 | 40.9 | 49.2* | 27.3 | 41.8*
Cc1ccccc1-c1noc(N)c1C#N | 2.3 | 32.9 | 24.0 | 38.5 | 31.0 | /
Cn1c(CN2CCN(c3ccc(Cl)cc3)CC2)nc2ccccc21 | -11.2 | / | 38.5 | 33.2 | 30.9 | /
O=C(CSc1nnc(-c2ccc(O)cc2)o1)N1CCOCC1 | -2.7 | -11.4 | -10.1 | 2.1 | -12.2 | /
CCC1CCCCN1c1cc(C)nc2cc(-c3cccc(C)c3)nn12 (stereo not drawn) | 57.1* | -24.8 | 20.8 | 41.9* | 23.4 | 8.9
Cc1ccc(OCC(=O)NNC(=O)c2ccc(NC(=O)C3CC3)cc2)c(C)c1 | 3.6 | -29.3 | 3.5 | 10.1 | 8.3 | /
CCNC(=S)N/N=C/c1cccc(/C=N/NC(=S)NCC)c1 | -6.2 | -16.9 | -7.7 | -18.1 | -1.6 | /
C=CCN(CC=C)c1nc2ccccc2nc1C(C#N)C(=O)OC(C)C (stereo not drawn) | 5.5 | -20.5 | 48.8 | 45.1* | 32.0 | 38.3*
CC(C)C1NC2(C(=O)c3ccccc3C2=O)C2C(=O)N(c3ccc(F)cc3)C(=O)C12 (stereo not drawn) | 8.4 | 10.9 | 21.0 | 40.2* | 0.2 | 30.3*
COc1ccc(N2C(=S)N=C(Nc3cccc(C)c3)C23CCCCC3)cc1 | -2.7 | -3.9 | 10.0 | 18.5 | -3.9 | /
Cc1nc(C(=O)N2CCC(n3nccc3NC(=O)Nc3ccccc3Cl)CC2)cs1 | -12.6 | -11.5 | 7.6 | 4.1 | 5.0 | /
O=c1oc2cc(O)ccc2s1 | -3.1 | 17.6 | -3.7 | -8.1 | -1.4 | /
C/C(=N/NC(=O)c1ccco1)c1cccc(NC(=O)c2ccc(C)o2)c1 | -1.2 | 14.0 | 6.4 | 13.2 | 23.0 | /
O=C(O)CCCc1ccc2ccc3cccc4ccc1c2c34 | -10.2 | -22.9 | 42.2 | 43.4* | 18.6 | 24.8
CCOC(=O)c1csc(NC(=O)c2ccccc2)n1 | -2.3 | -22.6 | 18.5 | 2.7 | 15.5 | /
CCOc1ccc(N2C(=O)CNC2=S)cc1 | -0.1 | / | 4.8 | 25.8 | -21.1 | /
Fc1cccc(Cl)c1CSc1ccc2nnc(-c3ccccn3)n2n1 | -0.8 | -18.3 | -4.5 | 40.4* | 35.9 | 30.8*
COc1ccccc1-c1nnc(Sc2nc([N+](=O)[O-])nn2C)o1 | 1.1 | / | 44.3 | 48.0* | 35.0 | 41.7*
CSc1ccccc1NC(=S)NC1CCCC1 | 14.8 | 9.9 | 16.9 | 22.1 | 9.0 | /
C=CCSc1nc(N(CC)CC)c2sccc2n1 | 10.2 | -7.5 | 37.2 | 43.6* | 19.1 | 28.4
O=C(COC(=O)c1cccnc1)Nc1ccc2c(c1)OCO2 | 0.0 | 5.5 | -4.3 | -16.6 | -19.6 | /
